Screening data from PubChem.
697 NFkB inh: inhibitors of PMA/ionomycin-induced NF-kB reporter, 697 cells, primary screen, B-cell NF-kB inhibitor project, cell-based, luminescence, uHTS | 697 B-cell NF-kB luciferase reporter, 16 h | inhibition, % at 4 µM | 330,000 tested, 0.33% active | AID 435022, 2010; in the data active = inhibition above about 35%
Mdm2-MdmX inh: inhibitors of human Mdm2-MdmX association, primary screen, cell-based, luminescence, split luciferase, SaOS-2, uHTS; Protein Mdm4 (Homo sapiens) + E3 ubiquitin-protein ligase Mdm2 (Homo sapiens), …; SaOS-2 split-luciferase Mdm2/MdmX complementation; inhibition, % at 8 µM; 330,000 tested, 3% active;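 active = inhibition of at least 50% at 8 µM in the primary screen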
Gli-Sufu antag: Gli-Sufu pathway antagonists, primary screen, luciferase luminescence, Sufu-KO-LIGHT cells, uHTS | Sufu-KO-LIGHT fibroblasts, Gli luciferase reporter luminescence | inhibition, % at 5 µM | 340,000 tested, 0.74% active;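 active = inhibition above about 55%, limit read from the data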;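 also: 0% = DMSO-treated cells and 100% = wells with medium but no cells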
Jurkat NFkB inh: inhibitors of induced NF-kB luciferase reporter, primary screen, TCR NF-kB activation inhibitor project, cell-based, luminescence, uHTS; Jurkat, PMA/ionomycin-induced NF-kB luciferase reporter; inhibition, % at 4 µM; 330,000 tested, 0.53% active; AID 435003, 2010; in the data active = inhibition above about 50%
Shn3 inh set2: reduction of Shn3 3'UTR firefly luciferase signal, primary screen, Schnurri-3 inhibitor project, cell-based, Clone20 osteoblasts, set 2; Clone20 osteoblast Shn3 3'UTR firefly luciferase, 24 h; inhibition, % at 12.5 µM; 360,000 tested, 0.52% active;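 active = mean inhibition of at least 75% with every replicate also reaching 75%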;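 also: 0% = median of neutral control wells and 100% = pilot-screen positive control compound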
Mdm2 MdmX conf: Mdm2-MdmX complex disruptors, retested hits, confirmation, luminescence, single concentration | shares compounds with Mdm2-MdmX inh | Mdm2-MdmX binding, luminescent assay | inhibition, % at 8 µM | 10,000 tested, 55% active | AID 489028, 2010; in the data active = inhibition above about 40%
FLuc counter: full-length luciferase signal inhibition, confirmation, counter-screen for Mdm2/MdmX interaction inhibitor project, cell-based, single concentration, SaOS-2 | shares compounds with Mdm2-MdmX inh | SaOS-2 full-length luciferase counterscreen, luminescence | inhibition, % at 8 µM | 6,200 tested, 77% active | AID 504607, 2011;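 active = mean inhibition at 8 µM reaching about 37%, which flags the compound as non-specific, limit read from the data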;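 also: p53-null SaOS-2 cells with luciferase driven by a doxycycline-inducible promoter; compound on cells about two nights before reading with doxycycline added after day one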
An asterisk follows results filed as active; ? = inconclusive; . = no result given. Shown are actives, neighbours in structure and some others; about 3.8% of the full set was active somewhere.

SMILES	697 NFkB inh	Mdm2-MdmX inh	Gli-Sufu antag	Jurkat NFkB inh	Shn3 inh set2	Mdm2 MdmX conf	FLuc counter
C=CCOc1ccc(CN(C)CC(=O)Nc2ccc3c(c2)CCC3)cc1	12	-15	22	13	17	.	.
Cc1c(C#N)c(O)n(CCO)c(=O)c1N=Nc1ccc2c(c1)COC2=O	11	91*	1	3	-3	19	.
O=C(CN1CCCCCC1)Nc1cc(C(F)(F)F)ccc1Cl	11	-10	1	-12	-6	.	.
Cc1cc(C(=O)OCC(=O)Nc2ccccc2Br)c(C)o1	-21	-10	6	-1	-20	.	.
O=C(Nc1ccccc1)Nc1nnc(Cc2ccc(F)cc2)s1	6	7	5	-11	-10	.	.
Cn1nnnc1Sc1ncnc2scc(-c3cccc4c3sc3ccccc34)c12	-114	100*	31	-14	4	67*	48*
CCCn1nc(C(=O)Nc2cccc(S(=O)(=O)N(C)c3ccccc3)c2)c2ccccc2c1=O	-15	53*	-4	2	23	13	.
COC(=O)[C@H](CC(C)C)NC(=O)Cn1cnc2c(NCc3ccccc3)ncnc21	-15	-2	-20	.	3	.	.
COC(=O)[C@@]1(Cc2ccccc2)[C@H]2C(=O)N(Cc3ccccc3)C(=O)[C@H]2[C@H]2CN=C(SCc3ccc(Cl)cc3)N21	7	99*	8	.	18	99*	53*
COc1ccc2c(c1)CN(C)S(=O)(=O)c1ccccc1-2	8	20	-3	.	5	.	.
CCS(=O)(=O)c1ccc(O)c(NC(=O)c2cc(OC)c(OC)c(OC)c2)c1	28	16	4	-3	-3	.	.
N/C(=N\c1nc2ccccc2o1)NC(=O)c1ccc(Cl)cc1	-17	23	-15	-26	-11	.	.
Cc1ccc(Cn2ccc(NC(=O)c3nn(C)cc3[N+](=O)[O-])n2)cc1	-2	59*	-21	16	?	63*	68*
COc1cccc(-c2sc3ccc(OC)cc3c2-c2ccc(OCCN(C)C)cc2)c1	8	99*	12	-3	-4	30	.
O=C(CNC(=O)c1ccc(C(F)(F)F)cc1)NC1CC1	2	6	9	-7	-9	.	.
Cc1cc(C)c(S(=O)(=O)Nc2ccccc2)c(C)c1	.	.	6	.	-19	.	.
CCOC(=O)COc1cc(=O)n(CC)c2ccccc12	26	18	-5	0	-11	.	.
Cc1[nH]n(-c2ccc(Br)cc2)c(=O)c1/C=N/NC(=O)c1ccccc1	-46	53*	36	-8	85	52*	47*
O=C(CCl)c1ccc2c(c1)CCN2C(=O)C1CCCCC1	13	97*	41	13	9	53*	79*
CCN(CC)S(=O)(=O)c1ccc(NC(=O)c2cc(-c3cccs3)nc3ccccc23)cc1	35	50*	-6	9	7	23	.
COc1ccc(C(=O)O/N=C2\C(=O)N(C)c3ccccc32)cc1	-9	-4	5	-5	-7	.	.
Cc1nnc(NCc2n[nH]c(=O)c3ccccc23)c2ccccc12	16	75*	6	-3	-8	21	.
CS(=O)(=O)c1ccc(C(=O)NC2CCCCC2)cc1	-8	55*	8	-2	-34	18	.
